Measured values taken from ChEMBL document CHEMBL3988442, “University of Dundee, Small-Polar-MMV Screening Library” (2021).
Hit rate of the full screen: of about 69,000 compounds, about 1,000 (1.4%) showed an effect of 50% or more. This excerpt belongs to a sample that is enriched for strong results.

Test system: Leishmania donovani
Assay: Leishmania intramacrophage assay
Assay type: functional, organism-based
Set-up: scale not given: in the data most compounds retested in dose-response had high values

Question: Which “Percent Effect” value (30 µM) does the source give for `COc1ccccc1OCCNCCn1cccn1` here?
Answer: 30.77%

Question: `Cc1ccc(C(=O)N2C[C@@H](N3CCN(C)CC3)[C@H]3OCCC[C@H]32)cn1` was tested. Which “Percent Effect” value (30.3 µM, […]) did it give?
Answer: 22.91%

Question: Which “Percent Effect” value (30 µM, 30.03 µM) does the source give for `CNC(=O)[C@@H]1C[C@H]2CN(Cc3nccs3)C[C@H]2N1C.O=C(O)C(F)(F)F.O=C(O)C(F)(F)F` here?
Answer: 9.102%

Question: `CC1CN(C(=O)c2cc(=O)[nH]c3ccc(F)cc23)CCO1` (centres undefined) was tested. Which “Percent Effect” value (30.3 µM, […]) did it give?
Answer: -3.043%

Question: For `CN(C)C[C@@H]1[C@H]2CN(C(=O)c3cc(=O)[nH]c4ccc(F)cc34)C[C@@H]12`, which “Percent Effect” value (30.3 µM, […]) is on record?
Answer: 55.47%

Question: With `CN(C)C[C@H]1C[C@@H](CO)CN(C(=O)c2cc(=O)[nH]c3cc(F)ccc23)C1` as the compound, how does the “Percent Effect” value (30.3 µM, […]) read?
Answer: 30.17%

Question: With `CCOC(=O)C1CCN(c2nccc(-n3nc(C)cc3C)n2)CC1` as the compound, how does the “Percent Effect” value (30.3 µM, […]) read?
Answer: 24.33%

Question: `Cc1cnc(N2CC(C(=O)N3CCOCC3)C3(CCOCC3)C2)nc1` (centres undefined) was tested. Which “Percent Effect” value (30.3 µM, […]) did it give?
Answer: 0.6566%

Question: How did the “Percent Effect” value (30 µM, 30.03 µM) turn out when `Cn1ccc(C(=O)N2CCCC(Cc3cccc4ncccc34)C2)n1` (centres undefined) was run?
Answer: 74.08%

Question: Which “Percent Effect” value (30.3 µM, […]) does the source give for `COCCNc1cc(-c2cccc(C(=O)O)c2C)c2cc[nH]c2n1` here?
Answer: 27.05%

Question: For `Cc1cc(C(=O)NCCN2CCCC(C)C2)nn1C(C)(C)C` (centres undefined), which “Percent Effect” value (30.3 µM, […]) is on record?
Answer: 12.01%

Question: `CN(C)C(=O)c1cncnc1-c1ccc(CNC(=O)C2CCCO2)cc1` (centres undefined) was tested. Which “Percent Effect” value (30.3 µM, […]) did it give?
Answer: -46.25%

Question: For `O=C1CC2(CCN(CCO)CC2)CN1Cc1cc(F)cc(F)c1`, which “Percent Effect” value (30 µM, 30.03 µM) is on record?
Answer: 24.96%

Question: How did the “Percent Effect” value (30 µM, 30.03 µM) turn out when `O=C1CC2(CCN(CC3CCOC3)CC2)CN1Cc1cc(F)cc(F)c1` (centres undefined) was run?
Answer: 41.14%

Question: How did the “Percent Effect” value (30.3 µM, […]) turn out when `O=C1CC2(CCN(CC3CC3)CC2)CN1Cc1cc(F)cc(F)c1` was run?
Answer: 59.82%

Question: `Cc1cc(C(N)=O)c2c(Br)cccc2n1` was tested. Which “Percent Effect” value (30.3 µM, […]) did it give?
Answer: -10.76%

Question: With `c1cnn(CC2CN(c3ncnc4sccc34)CCO2)c1` (centres undefined) as the compound, how does the “Percent Effect” value (30 µM, 30.03 µM) read?
Answer: 57.28%

Question: Which “Percent Effect” value (30 µM, 30.03 µM) does the source give for `Cc1cnn(CC2CN(c3ncnc4ccsc34)CCO2)c1` (centres undefined) here?
Answer: 66.34%

Question: How did the “Percent Effect” value (30 µM) turn out when `c1cnn(CC2CN(c3ncnc4[nH]ccc34)CCO2)c1` (centres undefined) was run?
Answer: 1.835%

Question: Which “Percent Effect” value (30.3 µM, […]) does the source give for `c1ccc2c(N3CCOC(Cn4cccn4)C3)ncnc2c1` (centres undefined) here?
Answer: -0.8022%

Question: `Cc1cnn(CC2CN(c3ncnc4[nH]ccc34)CCO2)c1` (centres undefined) was tested. Which “Percent Effect” value (30 µM) did it give?
Answer: 4.128%

Question: `c1cnn(CC2CN(c3ncnc4ccsc34)CCO2)c1` (centres undefined) was tested. Which “Percent Effect” value (30 µM, 30.03 µM) did it give?
Answer: 45.92%

Question: With `CN(C)CC1CN(c2ncnc3ccsc23)CCO1` (centres undefined) as the compound, how does the “Percent Effect” value (30.3 µM, […]) read?
Answer: 16.39%

Question: For `Cc1cnn(CC2CN(c3ncnc4ccccc34)CCO2)c1` (centres undefined), which “Percent Effect” value (30 µM, 30.03 µM) is on record?
Answer: 53.49%

Question: How did the “Percent Effect” value (30.3 µM, […]) turn out when `c1nc(N2CCOC(Cn3cncn3)C2)c2sccc2n1` (centres undefined) was run?
Answer: 23.8%

Question: How did the “Percent Effect” value (30.3 µM, […]) turn out when `Cc1nc2cc(C(=O)N(CCC#N)CC3CCCO3)ccc2[nH]1` (centres undefined) was run?
Answer: 5.976%

Question: With `Cc1nn(C)c(C)c1OCC(=O)NCC(O)Cc1ccccc1` (centres undefined) as the compound, how does the “Percent Effect” value (30.3 µM, […]) read?
Answer: -11.07%

Question: With `CC(C)(C)CC(=O)NS(=O)(=O)c1ccc(F)cc1C(F)(F)F` as the compound, how does the “Percent Effect” value (30.3 µM, […]) read?
Answer: 3.58%

Question: `CNS(=O)(=O)c1ccc(C(=O)N2CCCC2c2ccccc2C)o1` (centres undefined) was tested. Which “Percent Effect” value (30 µM) did it give?
Answer: 17.32%

Question: How did the “Percent Effect” value (30.3 µM, […]) turn out when `O=C(Cn1ccc2sccc2c1=O)NCCCc1ccccc1` was run?
Answer: 1.811%

Question: Which “Percent Effect” value (30.3 µM, […]) does the source give for `Cc1cccc(CN2CCCC3(CCN(CC(=O)N(C)C)C3=O)C2)n1.O=C(O)C(F)(F)F` (centres undefined) here?
Answer: -21.17%

Question: `Cc1ccc(C(=O)Nc2ccc3c(c2)N(C)CCN(C)C3)c(=O)[nH]1` was tested. Which “Percent Effect” value (30.3 µM, […]) did it give?
Answer: 4.534%

Question: With `NC1(CN2CCCCC2)CCCCC1` as the compound, how does the “Percent Effect” value (30.3 µM, […]) read?
Answer: -14.65%

Question: `Cc1nc(CN2CCCn3c(nc(Cn4cncn4)cc3=O)C2)cs1.O=C(O)C(F)(F)F` was tested. Which “Percent Effect” value (30.3 µM, […]) did it give?
Answer: 16.7%

Question: Which “Percent Effect” value (30.3 µM, […]) does the source give for `CNC(=O)Cc1n[nH]c(-c2cncc(Br)c2)n1` here?
Answer: -1.104%

Question: `CCOC(=O)Cc1n[nH]c(-c2cncc(Br)c2)n1` was tested. Which “Percent Effect” value (30.3 µM, […]) did it give?
Answer: 100.5%

Question: With `CCNC(=O)Cc1n[nH]c(-c2cncc(Br)c2)n1` as the compound, how does the “Percent Effect” value (30.3 µM, […]) read?
Answer: -72.67%

Question: For `Cc1oncc1C(=O)N1CCC(O)(CN2CCOCC2)C(C)(C)C1` (centres undefined), which “Percent Effect” value (30.3 µM, […]) is on record?
Answer: 22.16%

Question: With `COc1cccc(CN(C)Cc2nc3c(cnn3C)c(=O)[nH]2)c1OC` as the compound, how does the “Percent Effect” value (30.3 µM, […]) read?
Answer: -6.431%

Question: How did the “Percent Effect” value (30.3 µM, […]) turn out when `COc1cc(NC2CCN(C3CCS(=O)(=O)CC3)CC2)ncn1` was run?
Answer: 36.7%

Question: How did the “Percent Effect” value (30.3 µM, […]) turn out when `Cc1nc2[nH]cnc(Nc3cc(C)n(C)n3)c-2n1` was run?
Answer: 75.58%

Question: How did the “Percent Effect” value (30.3 µM, […]) turn out when `Cc1nc2[nH]cnc(Nc3ccn(C)n3)c-2n1` was run?
Answer: -6.289%

Question: Which “Percent Effect” value (30.3 µM, […]) does the source give for `Cc1nc2[nH]cnc(Nc3cnn(C)c3)c-2n1` here?
Answer: 10.52%

Question: With `CCSCCC(=O)Nc1ncn(CC(=O)NCc2ccccc2)n1` as the compound, how does the “Percent Effect” value (30 µM, 30.03 µM) read?
Answer: 19.14%

Question: How did the “Percent Effect” value (30.3 µM, […]) turn out when `O=C(c1c2c(N3CCOCC3)ncnc2n2ccccc12)N1CCCC1` was run?
Answer: 16.59%

Question: `CN(C)CCN1CCOCC2(CCCN(C(=O)c3ccoc3)C2)C1.O=C(O)C(F)(F)F.O=C(O)C(F)(F)F` (centres undefined) was tested. Which “Percent Effect” value (30.3 µM, […]) did it give?
Answer: 9.003%

Question: Which “Percent Effect” value (30.3 µM, […]) does the source give for `Cc1cc2cc(CNC3CCN(S(C)(=O)=O)CC3)oc2cc1C` here?
Answer: 23.07%

Question: With `Cc1cc2cc(CNC3CCN(CC(=O)N(C)C)CC3)oc2cc1C` as the compound, how does the “Percent Effect” value (30.3 µM, […]) read?
Answer: 25.29%

Question: Which “Percent Effect” value (30.3 µM, […]) does the source give for `Cc1cc2cc(CNC3CCN(CC4CCOC4)CC3)oc2cc1C` (centres undefined) here?
Answer: 70.06%
